For some of these results: Results with a measured potency or affinity are listed apart.

Common to all, as to parameters: scale not given: direction of the effect not stated beside the values
Assay [1] addresses Protein translocase subunit SecA (Escherichia coli (strain K12)) (UniProt P10408). The assay is described as follows: Assay to Identify E. coli SecA ATPase Inhibitors. The assay is classed as functional. The note with it: 30 µM.
The target of assay [2] is T1, Ubiquitin-activating enzyme e1, putative (Leishmania donovani (strain BPK282A1)) (UniProt E9BSI1).
T1 sequence (whole entry): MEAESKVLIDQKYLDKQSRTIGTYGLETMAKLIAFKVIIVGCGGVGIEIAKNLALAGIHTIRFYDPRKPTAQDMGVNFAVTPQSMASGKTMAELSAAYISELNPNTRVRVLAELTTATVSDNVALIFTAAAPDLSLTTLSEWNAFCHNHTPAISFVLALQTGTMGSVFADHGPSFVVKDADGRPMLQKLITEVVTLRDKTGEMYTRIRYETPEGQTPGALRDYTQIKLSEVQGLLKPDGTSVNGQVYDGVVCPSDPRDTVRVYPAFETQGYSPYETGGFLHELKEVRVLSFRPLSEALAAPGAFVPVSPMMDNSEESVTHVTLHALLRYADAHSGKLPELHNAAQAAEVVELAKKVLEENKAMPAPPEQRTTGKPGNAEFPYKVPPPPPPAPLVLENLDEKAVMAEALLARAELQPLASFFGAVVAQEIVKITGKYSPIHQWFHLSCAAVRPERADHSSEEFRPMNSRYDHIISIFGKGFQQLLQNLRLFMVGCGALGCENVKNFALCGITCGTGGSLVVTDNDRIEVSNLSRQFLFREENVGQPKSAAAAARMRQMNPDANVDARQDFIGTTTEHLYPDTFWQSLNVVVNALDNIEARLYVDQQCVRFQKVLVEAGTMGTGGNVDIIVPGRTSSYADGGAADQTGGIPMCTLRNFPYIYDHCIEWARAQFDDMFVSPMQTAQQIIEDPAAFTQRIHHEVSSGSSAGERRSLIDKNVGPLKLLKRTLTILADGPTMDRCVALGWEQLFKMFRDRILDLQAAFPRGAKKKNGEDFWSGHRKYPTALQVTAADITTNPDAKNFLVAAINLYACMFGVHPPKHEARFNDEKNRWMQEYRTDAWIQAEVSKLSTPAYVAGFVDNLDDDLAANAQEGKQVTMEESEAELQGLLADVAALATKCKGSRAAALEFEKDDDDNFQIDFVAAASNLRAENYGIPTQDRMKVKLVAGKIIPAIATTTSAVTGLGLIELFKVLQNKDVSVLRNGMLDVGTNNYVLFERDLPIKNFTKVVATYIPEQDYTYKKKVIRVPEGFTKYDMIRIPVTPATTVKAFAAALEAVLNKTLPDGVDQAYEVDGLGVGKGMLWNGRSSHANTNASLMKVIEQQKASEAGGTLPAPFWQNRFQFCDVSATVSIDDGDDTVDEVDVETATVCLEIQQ
Nature of the assay: Leishmania donovani Ubiquitin Activating Enzyme (LdE1). It counts as functional. Particulars: 30 µM.

Assay [3] deals with AMP-activated protein kinase, AMPK (Homo sapiens) (UniProt P54646+O43741+P54619+Q9UGJ0+Q9Y478+Q13131+Q9UGI9). Nature of the assay: AMP-dependent Kinase enzyme assay. An in vitro enzyme assay that detects ADP turnover that is directly proportional to AMPK activity. This uses naive AMPK that is activated during the assay with MK-8722. Particulars: 30 µM. It counts as functional.

Assay [4] addresses Sialic acid-binding Ig-like lectin 9 (Homo sapiens) (UniProt Q9Y336). The assay is described as follows: Hs-Siglec9 ALPHAscreen SOP 20170721. Particulars: 10 µM. On the technique in general: In Alpha technology, singlet oxygen from a donor bead excites a nearby acceptor bead.
The subject of another assay is Trypanosoma cruzi. The assay is described as follows: Trypanosoma cruzi phosphomannomutase and mannose-1-phosphate guanylyltransferase assay. It counts as functional. Particulars: 10 µM.
Assay [5] deals with T2, Arginase-2, mitochondrial (Homo sapiens) (UniProt P78540).
T2 sequence (whole entry): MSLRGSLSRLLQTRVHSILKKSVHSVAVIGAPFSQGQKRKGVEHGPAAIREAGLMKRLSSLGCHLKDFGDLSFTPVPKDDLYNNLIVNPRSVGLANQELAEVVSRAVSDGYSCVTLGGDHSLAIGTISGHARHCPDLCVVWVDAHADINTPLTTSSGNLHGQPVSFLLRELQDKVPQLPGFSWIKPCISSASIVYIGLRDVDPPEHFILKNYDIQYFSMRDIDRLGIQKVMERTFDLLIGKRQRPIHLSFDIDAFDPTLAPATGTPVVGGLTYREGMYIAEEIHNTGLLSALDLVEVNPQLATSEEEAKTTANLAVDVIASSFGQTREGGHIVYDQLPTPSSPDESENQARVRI
The assay is described as follows: in vitro enzyme assay to detect the production of urea directly proportional to the activity of Arginase II. Note: in the data most compounds retested in dose-response had high values. The note with it: 33.3 µM. The assay is classed as functional.

In assay [6] the target is T3, Proteasome subunit beta (Trypanosoma cruzi) (UniProt O96673).
T3 sequence (whole entry): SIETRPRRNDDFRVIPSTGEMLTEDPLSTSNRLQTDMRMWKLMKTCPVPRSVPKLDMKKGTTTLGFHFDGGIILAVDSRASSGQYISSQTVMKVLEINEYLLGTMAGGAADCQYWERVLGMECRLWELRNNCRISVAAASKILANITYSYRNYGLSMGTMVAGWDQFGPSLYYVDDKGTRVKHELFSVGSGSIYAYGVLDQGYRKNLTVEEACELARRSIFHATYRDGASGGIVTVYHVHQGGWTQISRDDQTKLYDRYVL
The assay is described as follows: Trypanosoma cruzi proteasome chymotrypsin-like activity (TcProtChymo) assay. Note: in the data most compounds retested in dose-response had high values. The note with it: 9.37 µM. The assay is classed as functional.

The species entered for another assay is Homo sapiens. The assay is described as follows: To identify inhibition of the IFN signalling (Jak-Stat) pathway via expression of an eGFP reporter gene under the control of an IFN-stimulated response element (ISRE) containing MxA promoter. It counts as functional. The note with it: 30 µM. Background: A reporter such as luciferase makes a cellular process visible.

In assay [7] the target is T4, Tyrosyl-tRNA synthetase, putative (Trypanosoma cruzi (strain CL Brener)) (UniProt Q4DSP6).
T4 sequence (whole entry): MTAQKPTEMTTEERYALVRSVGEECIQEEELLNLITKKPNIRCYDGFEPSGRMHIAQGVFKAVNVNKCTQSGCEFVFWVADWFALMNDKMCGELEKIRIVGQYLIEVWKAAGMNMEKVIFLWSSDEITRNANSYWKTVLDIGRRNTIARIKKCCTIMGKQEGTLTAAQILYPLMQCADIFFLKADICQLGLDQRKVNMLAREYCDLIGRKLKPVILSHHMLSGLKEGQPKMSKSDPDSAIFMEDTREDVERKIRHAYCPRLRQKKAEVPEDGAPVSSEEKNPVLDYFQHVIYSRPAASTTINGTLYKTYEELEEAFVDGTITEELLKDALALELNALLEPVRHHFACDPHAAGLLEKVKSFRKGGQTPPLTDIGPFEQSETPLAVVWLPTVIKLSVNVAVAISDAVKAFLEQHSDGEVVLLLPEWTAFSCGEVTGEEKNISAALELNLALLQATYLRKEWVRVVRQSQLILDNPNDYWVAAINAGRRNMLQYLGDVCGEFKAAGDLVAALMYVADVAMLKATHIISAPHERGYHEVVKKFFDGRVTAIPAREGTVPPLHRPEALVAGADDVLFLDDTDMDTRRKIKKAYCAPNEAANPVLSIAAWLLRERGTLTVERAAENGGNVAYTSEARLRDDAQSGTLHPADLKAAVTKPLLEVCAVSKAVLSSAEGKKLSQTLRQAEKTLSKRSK
The assay is described as follows: Trypanosoma cruzi tyrosyl tRNA synthetase (TcYRS) _High Tyrosine SOP. Note: in the data most compounds retested in dose-response had high values. It counts as functional. The note with it: 30 µM.

For assay [8], the target named is T4, Tyrosyl-tRNA synthetase, putative (Trypanosoma cruzi (strain CL Brener)). Nature of the assay: Trypanosoma cruzi tyrosyl tRNA synthetase (TcYRS) SOP. The assay is classed as functional. Particulars: 30 µM.
Assay [9] concerns the target Chromo domain-containing protein 1 (Saccharomyces cerevisiae (strain ATCC 204508 / S288c) (Baker's yeast)) (UniProt P32657). Nature of the assay: ScCHD-1 Enzyme Inhibition Assay. Note: in the data most compounds retested in dose-response had high values. The assay is classed as functional. Particulars: 30 µM.

Chain of Sialic acid-binding Ig-like lectin 9 (Homo sapiens) (Q9Y336 whole entry): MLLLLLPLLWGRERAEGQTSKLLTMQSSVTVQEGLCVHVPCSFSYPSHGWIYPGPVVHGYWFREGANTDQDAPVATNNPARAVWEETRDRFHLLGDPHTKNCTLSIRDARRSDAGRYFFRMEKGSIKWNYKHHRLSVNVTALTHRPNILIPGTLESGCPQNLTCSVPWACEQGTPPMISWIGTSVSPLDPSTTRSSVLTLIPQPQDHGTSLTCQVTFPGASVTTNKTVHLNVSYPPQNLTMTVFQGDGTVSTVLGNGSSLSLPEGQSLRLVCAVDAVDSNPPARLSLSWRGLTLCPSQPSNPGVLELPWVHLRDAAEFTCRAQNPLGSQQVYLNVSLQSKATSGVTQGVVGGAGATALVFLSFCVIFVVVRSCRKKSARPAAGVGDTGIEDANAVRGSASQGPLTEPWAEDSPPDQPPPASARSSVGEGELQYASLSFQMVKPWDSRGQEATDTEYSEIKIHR
Chain of Protein translocase subunit SecA (Escherichia coli (strain K12)) (P10408 whole entry): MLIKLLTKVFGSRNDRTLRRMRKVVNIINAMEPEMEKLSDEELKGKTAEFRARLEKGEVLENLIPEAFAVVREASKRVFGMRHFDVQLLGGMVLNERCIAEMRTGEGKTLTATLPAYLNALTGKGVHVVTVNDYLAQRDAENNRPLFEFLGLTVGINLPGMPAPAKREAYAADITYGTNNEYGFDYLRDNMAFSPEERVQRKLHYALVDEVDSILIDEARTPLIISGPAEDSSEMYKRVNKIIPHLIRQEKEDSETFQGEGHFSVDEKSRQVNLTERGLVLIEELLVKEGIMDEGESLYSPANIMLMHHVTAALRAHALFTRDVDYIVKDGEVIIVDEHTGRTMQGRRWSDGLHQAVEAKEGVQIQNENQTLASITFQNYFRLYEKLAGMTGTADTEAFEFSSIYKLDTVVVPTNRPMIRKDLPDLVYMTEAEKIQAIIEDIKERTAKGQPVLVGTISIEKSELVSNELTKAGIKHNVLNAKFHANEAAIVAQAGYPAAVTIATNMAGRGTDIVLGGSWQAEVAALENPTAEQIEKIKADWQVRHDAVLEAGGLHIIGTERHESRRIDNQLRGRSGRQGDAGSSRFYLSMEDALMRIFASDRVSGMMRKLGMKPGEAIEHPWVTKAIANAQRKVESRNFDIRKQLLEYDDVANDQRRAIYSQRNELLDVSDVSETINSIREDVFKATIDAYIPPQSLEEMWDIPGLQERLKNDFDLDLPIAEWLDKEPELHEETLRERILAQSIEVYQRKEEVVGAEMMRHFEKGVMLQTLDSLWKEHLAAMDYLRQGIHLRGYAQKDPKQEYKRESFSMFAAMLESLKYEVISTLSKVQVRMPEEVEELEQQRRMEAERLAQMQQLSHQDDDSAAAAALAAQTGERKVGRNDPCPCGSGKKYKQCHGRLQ
Chain of Chromo domain-containing protein 1 (Saccharomyces cerevisiae (strain ATCC 204508 / S288c) (Baker's yeast)) (P32657 whole entry, the tested form may be a part): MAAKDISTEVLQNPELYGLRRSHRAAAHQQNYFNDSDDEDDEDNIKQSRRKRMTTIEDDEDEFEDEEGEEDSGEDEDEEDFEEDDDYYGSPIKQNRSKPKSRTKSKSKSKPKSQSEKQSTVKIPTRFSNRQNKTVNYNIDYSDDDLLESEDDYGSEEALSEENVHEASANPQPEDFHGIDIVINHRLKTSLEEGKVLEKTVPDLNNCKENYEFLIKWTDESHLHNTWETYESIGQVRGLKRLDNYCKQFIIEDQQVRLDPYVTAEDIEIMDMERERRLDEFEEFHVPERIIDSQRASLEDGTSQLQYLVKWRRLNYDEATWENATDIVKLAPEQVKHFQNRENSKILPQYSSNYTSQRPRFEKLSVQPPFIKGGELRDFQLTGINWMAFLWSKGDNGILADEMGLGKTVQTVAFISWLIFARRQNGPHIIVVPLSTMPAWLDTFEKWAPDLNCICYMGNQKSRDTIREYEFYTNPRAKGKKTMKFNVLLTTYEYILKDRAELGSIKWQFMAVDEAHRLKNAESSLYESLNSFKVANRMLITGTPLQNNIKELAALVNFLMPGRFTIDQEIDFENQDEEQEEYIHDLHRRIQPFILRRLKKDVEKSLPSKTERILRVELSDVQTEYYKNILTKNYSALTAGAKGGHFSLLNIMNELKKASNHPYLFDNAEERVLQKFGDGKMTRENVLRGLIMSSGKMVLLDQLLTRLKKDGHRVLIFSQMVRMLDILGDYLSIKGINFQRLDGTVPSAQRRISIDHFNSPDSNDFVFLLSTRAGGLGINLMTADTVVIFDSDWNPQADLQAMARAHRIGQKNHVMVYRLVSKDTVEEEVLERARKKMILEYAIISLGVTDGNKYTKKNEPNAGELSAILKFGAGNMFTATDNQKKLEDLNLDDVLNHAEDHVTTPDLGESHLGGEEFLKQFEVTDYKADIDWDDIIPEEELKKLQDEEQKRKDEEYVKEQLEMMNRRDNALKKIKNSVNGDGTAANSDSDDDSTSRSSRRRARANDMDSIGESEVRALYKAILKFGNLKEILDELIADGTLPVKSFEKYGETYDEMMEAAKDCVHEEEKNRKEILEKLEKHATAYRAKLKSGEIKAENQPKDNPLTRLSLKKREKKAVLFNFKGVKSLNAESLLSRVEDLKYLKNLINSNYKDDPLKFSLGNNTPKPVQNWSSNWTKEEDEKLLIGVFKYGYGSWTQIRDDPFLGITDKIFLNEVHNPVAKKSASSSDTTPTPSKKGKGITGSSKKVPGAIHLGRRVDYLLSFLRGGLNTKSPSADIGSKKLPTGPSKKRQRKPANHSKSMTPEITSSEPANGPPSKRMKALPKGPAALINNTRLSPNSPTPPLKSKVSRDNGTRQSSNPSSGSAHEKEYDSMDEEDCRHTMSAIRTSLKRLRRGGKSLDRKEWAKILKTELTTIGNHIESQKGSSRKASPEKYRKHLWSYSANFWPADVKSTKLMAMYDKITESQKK

Consider `O=C(c1ccc(Br)s1)N1CCN(Cc2ccc(OC(F)(F)F)cc2)CC1`, for which the Percent Effect is -0.131% in [1]; -13.7% in assay [2]; 41.1% in assay [3]; 2.45% in assay [4]; -3.72% in the assay with Trypanosoma cruzi; -1.82% in assay [5]. Moreover, the Percent Effect in assay [6] was 19%; in the assay listed under Homo sapiens, 8.24%; in assay [7], 1.07%; in assay [8], -2.5%; in [9], -11.7%.
Take `Cc1noc2ncc(C(=O)NCC3CCOC3)cc12` (stereo unspecified): the Percent Effect is -4.3% in [1]; 0% in [2]; -6.17% in assay [3]; -5.94% in assay [4]; -6.96% with Trypanosoma cruzi; 1.53% in assay [5]. Moreover, the Percent Effect was 6.35% in assay [6]; 26.5% in the assay listed under Homo sapiens; 2.45% in assay [7]; 0% in assay [8]; -12.5% in [9].
Consider `COc1cc(C)sc1C(=O)N1CCC(Nc2cccnc2)CC1`, for which the Percent Effect in assay [1] was -6.41%; in assay [2], -121%; in assay [3], 0.841%; in assay [4] it was 37.6%; with Trypanosoma cruzi, 3.17%; in [5], 3.19%. In addition, the Percent Effect in assay [6] amounted to 3%; in the assay filed under Homo sapiens, 5.06%; in assay [7] it was 8.33%; in [8], 11.1%; in assay [9], 0.713%.
On to `N#Cc1cccc(CN2CC[C@@H]3[C@@H]2CC(=O)N3Cc2cccnc2)c1`, for which the Percent Effect in [1] is -2.43%; in assay [2], 16%; in [3] it was 12.4%; in assay [4] it was 1.95%; with Trypanosoma cruzi, -4.72%; in [5], -1.17%. For the same molecule, the Percent Effect in assay [6] was 13.7%; in the assay filed under Homo sapiens, -10.2%; in assay [7], 3.19%; in assay [8], 11.5%; in assay [9] it was -1.86%.
`CNC(=O)CS(=O)(=O)Cc1cc(Cl)c2c(c1)OCCCO2`: the Percent Effect in assay [1] was -1.64%; in assay [2], 12.7%; in assay [3], -5.11%; in assay [4], -6.27%; in the assay with Trypanosoma cruzi it was 3.87%; in [5] it was -2.66%. The Percent Effect in assay [6] was 7.62%; in the assay filed under Homo sapiens, -4.79%; in assay [7] it was 10.3%; in [8] it was 24.1%; in assay [9], -6.28%.
As to `COc1cccc2cc(CNCc3ccnc(N4CCOCC4)c3)oc12`, the Percent Effect in assay [1] is -5.63%; in assay [2], 0%; in [3] it was -16.9%; in [4], 3.48%; in the assay on Trypanosoma cruzi it was -6.7%; in [5], -6.41%. In addition, the Percent Effect is 10.6% in assay [6]; 26.6% in the assay listed under Homo sapiens; 1.48% in [7]; -11.1% in assay [8]; 3.15% in assay [9].
Turning to `Cc1cnn(C2CN(CC(O)c3ccc4c(c3)OCCO4)C2)c1` (stereo unspecified), the Percent Effect in [1] is -0.511%; in assay [2], -24%; in assay [3], -2.25%; in [4] it was -4.57%; in the assay on Trypanosoma cruzi, -0.292%; in [5], 0%. The Percent Effect is 7.5% in [6]; 10.6% in the assay filed under Homo sapiens; 13.7% in assay [7]; 13.6% in assay [8]; -6.83% in assay [9].
On to `CC(C)c1n[nH]c(C2CN(C(=O)CCn3ccccc3=O)CCO2)n1` (stereo unspecified), for which the Percent Effect is -3.88% in assay [1]; 1.27% in assay [2]; 3.8% in assay [3]; -2.89% in assay [4]; -3.18% in the assay on Trypanosoma cruzi; -2.37% in assay [5]. Further, the Percent Effect was 2.92% in assay [6]; -3.42% in the assay listed under Homo sapiens; 3.12% in [7]; 7.59% in assay [8]; -5.25% in assay [9].
As for `COCc1c(C(=O)O)nnn1Cc1cccc(C(F)(F)F)c1`, the Percent Effect was -0.917% in assay [1]; 9.33% in assay [2]; -2.19% in assay [3]; 0.663% in [4]; -4.13% in the assay on Trypanosoma cruzi; -8.98% in assay [5]. For the same molecule, the Percent Effect in [6] is 14.1%; in the assay filed under Homo sapiens, 5.79%; in assay [7], 3.17%; in [8] it was 10.3%; in [9], -10.2%.
`Cc1csc2c(N3CCC(NCCCc4ccncc4)CC3)ncnc12`: the Percent Effect was -0.362% in [1]; 2.6% in assay [2]; 5.76% in [3]; 17.7% in assay [4]; -1.08% in the assay on Trypanosoma cruzi; -1.38% in assay [5]. The Percent Effect in assay [6] was 6.49%; in the assay listed under Homo sapiens it was -3.09%; in assay [7], 7.53%; in assay [8], 11.1%; in assay [9] it was -2.5%.
Take `Cc1cnc(CN2CCCC(c3cc(C(N)=O)[nH]n3)C2)o1` (stereo unspecified): the Percent Effect in assay [1] is 1.3%; in assay [2] it was 24.3%; in assay [3], -15.7%; in [4], -4.2%; in the assay with Trypanosoma cruzi, 0.472%; in assay [5] it was -16.8%. Moreover, the Percent Effect in assay [6] is 17.1%; in the assay filed under Homo sapiens, -3.25%; in [7], 5.42%; in assay [8], 18.5%; in assay [9] it was -9.23%.

Source of the values: ChEMBL document CHEMBL3988442, “University of Dundee, Small-Polar-MMV Screening Library” (2021).
